# Compound activity: PubChem, National Center for Advancing Translational Sciences (NCATS)
# Many of the other results were omitted from the sample, so hits are more common in it than they were.
# Pf Dd2 inh = qHTS Primary assay for Inhibitors of Plasmodium falciparum Dd2 growth in vitro; P. falciparum Dd2 growth, SYBR Green, 72 h; Potency, µM (doses to about 28.9 µM), inactives show at the highest dose activity, negative = inhibition, hits mostly inhibitors; 120,000 tested, 4.3% active; active = well fitted inhibition curve with a large enough effect;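 note: plate controls were DMSO vehicle for no effect and reference drug for full effect; nearly all actives have a fitted effect of over 65% in size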
#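 Readout: SYBR Green fluorescence, 485 nm excitation, 535 nm emission, after ~16 h lysis at 37C. Before that, Dd2-infected red cells (2.5% hematocrit) grew 72 h with compound, 29 uM top final concentration.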
# An asterisk follows results filed as active; i = inactive; [ ] = remark or other dose. Potency is the fitted concentration of half-maximal effect.
SMILES,Pf Dd2 inh
COC(=O)C1=C(C)NC(=O)NC1c1ccc(C(C)C)cc1 (stereo not given),-14%
COc1cc(CNC(=O)CC2CCOCC2)cc(OC)c1,-18%
O=C1[C@@H]2C[C@@H](CN2CC2CC2)Oc2ccccc2N1Cc1ccc(OC(F)(F)F)cc1,4µM*
O=C(Nc1ccc(-c2nnc3n2CCCC3)cc1)C1CC1,13%
O=C(c1ccsc1)N1CCC(c2n[nH]c(=O)n2Cc2ccc(F)cc2)CC1,-4%
O=C1CCC2(CCCO2)CCN1Cc1ccc(C(F)(F)F)c(F)c1 (stereo not given),-18%
Cc1ncc(CO)c(CN2CCC3(Cc4ccccc4CNC3=O)C2)c1O (stereo not given),4%
CCC1=C(C(=O)OC)C(c2ccccc2)N2C(CC(=O)NCC3CC3)=CSC2=N1 (stereo not given),-3%
O=C(Cc1ccccc1F)N1CCC(c2nc3c(nnn3Cc3ccc(F)cc3)c(=O)[nH]2)CC1,-17%
Cn1nccc1C(=O)N1CCC2(CC1)OC(=O)N(Cc1ccccc1C#N)C2(C)c1ccccc1 (stereo not given),10µM*
O=C(CCC1CCN(S(=O)(=O)c2ccc(F)cc2)CC1)NCc1nc2ccccc2[nH]1,-9%
COCC[C@]1(O)CCN(C(=O)C2CCN(C3CCCC3)CC2)C[C@H]1C,-1%
Cc1ccc(-c2nnc(C3CN(C(=O)c4ccn[nH]4)CC34CCOCC4)o2)cc1 (stereo not given),i
O=C(NCCc1ccc(Cl)cc1)c1ccc(Nc2nc3ccccc3n3nnnc23)cc1,-27%
CCN1CCCN(C(=O)c2cccnc2)CC12CCOCC2,-6%
COc1cc(CN2CCC(C)(C#N)CC2)ccc1OCC(O)CN1CCOCC1 (stereo not given),1%
CCOC(=O)c1cc(-c2ccccc2)n(CCC(=O)NCCc2ccc(OC)c(OC)c2)c1C,-8%
NC(=O)c1ccc(-c2nc3c([nH]2)CN(c2ncnc4ccsc24)CC3)cc1,10µM*
COc1ncccc1CNC[C@H]1Cn2c(-c3ccc(F)cc3)cnc2CO1,25µM*
COc1ccc2[nH]c(C[C@@H]3C[C@@H](C(C)C)[C@H](CNC(=O)c4cccnc4)C=C3C)nc2n1,11µM*
COC1C(=O)N(C2CCN(C(=O)c3ccnn3C)CC2)C12CCOCC2 (stereo not given),16%
CNc1ccc(-c2nc(-c3ccccn3)no2)cc1[N+](=O)[O-],-25%
COC[C@H]1NC(=O)CC[C@H]1C(=O)Nc1cccc(OC)c1,-14%
CC1(COc2ccccc2)COc2ccc(C(=O)NC3CCC(O)CC3)cc2N1 (stereo not given),-21%[44.1 µM]
Cc1cn2nnc(C(=O)N3CCC(C(=O)NCc4cccc(Cl)c4)CC3)c2c(=O)[nH]1,4.5µM*
SMILES,Pf Dd2 inh
O=C(Cc1ccc(OC(F)(F)F)cc1)Nc1cccn2nc(C3CC3)nc12,-19%
NCc1ccccc1-c1ccc(OC(F)(F)F)cc1,11µM*
Cc1ccc(N2C(=O)N[C@@H]3CCN(C(=O)c4ccccc4)[C@@H]3C2=O)cc1,0%[44.1 µM]
Cc1cc(-c2cc3[nH]ccc3c(C(=O)NCc3c(C)cc(C)[nH]c3=O)n2)ccn1,-22%[44.1 µM]
O=C(Cc1c[nH]c2ncc(-c3ccc4c(c3)OCO4)cc12)N1CCOCC1,2%[44.1 µM]
CC(C(=O)NCc1cc(F)cc(F)c1)C1CCOCC1 (stereo not given),43%
CCOCc1nc(C2CCCN(C(=O)Cc3cccc(C)c3)C2)no1 (stereo not given),20%
Cc1nc(N2CCN(C(=O)Cc3ccc(Cl)cc3)CC2)cc(C(F)(F)F)n1,4µM*
CC(=O)NC[C@H]1CCN(C(=O)c2ccc(C(F)(F)F)cc2)C[C@H]1N(C)C,22%
Cc1ccc(C)c(Cn2c3ccccc3c3cnn(CC(=O)NC(C)c4ccccc4)c(=O)c32)c1 (stereo not given),27%
Cc1ccc(-c2cc(C(=O)Oc3ccccc3)c3cccc(C)c3n2)cc1,-10%
CN1CCN(Cc2nc(C3(O)CCN(C(=O)N4CCOCC4)CC3)cs2)CC1,5%[44.1 µM]
COc1ccc(C(=O)N2CCC(n3cc(-c4nc(C)no4)nn3)C2)cc1OC (stereo not given),-14%
CSc1cccc(NC(=O)c2ccc3c(c2)c(C)c(C)n3Cc2ccc(F)cc2)c1,10µM*
Cc1ccsc1CN1CCc2nnc([C@@H]3C[C@@H](O)CN3C)n2CC1,5%
C=CCC1(CO)CCCN(CCS(=O)(=O)c2ccccc2)C1 (stereo not given),-13%
COc1ccc(CCc2nc3nccc(-c4ccccc4)n3n2)cc1OC,-21%
CSc1ccc(-c2nc(CN3CCCC(CO)C3)c(C)o2)cc1 (stereo not given),i
Cc1ccc(-c2onc(C)c2C)cc1S(=O)(=O)N1CCN(c2ccccc2F)CC1,14%
CCOC(=O)Cn1c(=O)n(CC2CCCO2)c2nc(-c3ccccc3)nc(C(N)=O)c21 (stereo not given),-15%
COc1ccc(C2C(C(N)=O)=C(C)Nc3nc(-c4ccccc4Cl)nn32)cc1 (stereo not given),-22%
CCc1cc(=O)n(CC(=O)Nc2ccccc2OC)c(N2CCOCC2)n1,11µM*
